This is part of a sample that, as a whole, favours compounds with a hit. Of some 83,000 tested, about 20% had one in any assay.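 Compound tested at a single concentration for 48 hours in 96-well plates; a percent growth value below 10 was scored as active.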 A number with no mark means an inactive call. Active and inactive are the calls of the source.

The assay deals with OVCAR-5 ovarian. Nature of the assay: NCI-60 one-dose screen, 48 h (100 = growth as untreated, 0 = no growth, -100 = all killed). To be noted: 10 µM unless noted.
Take `O=C(O)C(O)C(O)C(=O)O.[NH-]C1CCCCC1[NH-].[Pt+2]` (configuration not stated): the growth is 108%.

For the compound `Cc1ccc(Nc2c(C(N)=O)cnc3ccc(-c4csc(N)n4)cc23)cc1`, the growth is 99.6%.

Regarding `Cl/C(=N\Nc1ccccc1)c1ccccc1`, the growth was 99.1%.

Take `COc1cc(-c2c3sc(=O)[nH]c3nc3c2c(=O)[nH]n3C(C)C)cc2c1OCO2`: the growth is 96.6%.

`CC(C)(C)n1cc(-c2ccnc(NCCNS(=O)(=O)c3ccccc3)c2)c(-c2cccc(O)c2)n1`: the growth was 78.4%.

`CC/C(Cc1ccccc1)=C(/c1ccc(O)cc1)c1ccc(OCCN2CCCC2)cc1`: the growth was 19.8%.

`O=C(NC(Cc1ccccc1)C(=O)CCl)OCc1ccccc1` (configuration not stated): the growth is 92.3%.

On to `CCCCCC(=O)N(CCCC)CCCC`, for which the growth is 103%.

As to `COc1cccc(/C=C2/C(=O)N(Cc3ccco3)SC2=S)c1OC`, the growth is 103%.

`COc1ccc(-c2cc(/C=C3\C(=O)Nc4ccc(Cl)cc43)[nH]n2)cc1`: the growth is 92.5%.

In the case of `CCOC(=O)C(C#N)C1CCCCC1` (configuration not stated), the growth was 99.8%.

As to `CC(C)[C@H]1COC(=O)N1[C@@H]1C(=O)N([C@@H](CCC(=O)N2CCN(C3CCCC3)CC2)C(=O)N[C@@H]2CCCc3ccccc32)[C@@H]1/C=C/c1cccc(Br)c1`, the growth is 88.2%.

Consider `Nc1ccc(N2CCOCC2)cc1`, for which the growth was 91.7%.

With `COc1cccc(/C=C\C(=O)c2ccccc2)c1`, the growth was 94.7%.

With `NS(=O)(=O)c1ccc(-n2ncc3c(=O)[nH]c(CN4CCN(c5cc6c(cc5F)c(=O)c(C(=O)O)cn6C5CC5)CC4)nc32)cc1`, the growth was 97.6%.

Take `COc1cc(C2CC(=O)Nc3c2c(C)nn3-c2nc3ccccc3[nH]2)cc(OC)c1OC` (configuration not stated): the growth is 103%.

With `CN1CCCCC1CCN1c2ccccc2Sc2ccc(Br)cc21` (configuration not stated), the growth is 85.9%.

With `Cc1ccc(C2CC3c4ccccc4C2C2CCCCN32)cc1` (configuration not stated), the growth is 96.2%.

Turning to `CCOC(=O)CC(C)=N`, the growth was 107%.

In the case of `N=S(=O)(NC(=O)c1ccc(Cl)cc1Cl)c1ccc(Br)s1` (configuration not stated), the growth was 119%.

On to `COc1ccc(CN(c2ccc(C)cc2)C2OC(=O)c3ccccc32)cc1OC` (configuration not stated), for which the growth was 89.7%.

As to `c1c2c(cc3c1OCO3)Cc1cc3c(cc1Cc1cc4c(cc1C2)OCO4)OCO3`, the growth is 102%.

In the case of `CCCCCCCCCCCCS(=O)CC(C)O` (configuration not stated), the growth is 103%.

`CC1(C)CC(C(=O)OCCCCCCCCCCC[P+](c2ccccc2)(c2ccccc2)c2ccccc2)C(C)(C)N1O` (configuration not stated): the growth was -62.9% (active).

In the case of `COc1ccc(/C(=C/c2ccc3ccccc3c2)c2nn[nH]n2)cc1OC`, the growth is 60%.

Consider `Cc1cccc(NC(=O)c2sc3nc4c(cc3c2N)C(=O)CCC4)c1`, for which the growth was 44.6%.

Turning to `O=[N+]([O-])c1cccc(C2CC(c3ccccc3)=Nc3ccccc3S2)c1` (configuration not stated), the growth is 109%.

Regarding `CCOC(=O)/C=C/c1ccc(C(=O)OCC)[nH]1`, the growth was 75.5%.

With `CS(CCCCN=C=S)=NC(=O)c1c(F)c(F)c(F)c(F)c1F` (configuration not stated), the growth was 109%.

Consider `COC1C/C(=N\O)C2OC(c3ccccc3)OCC2O1` (configuration not stated), for which the growth is 109%.

As for `Cc1cc(Nc2nc(N3CCN(C)CC3)nc3ccccc23)n[nH]1`, the growth is 86.7%.

Consider `O=C1Nc2ccccc2/C1=C/C(=N/c1nnc(-c2ccccc2)s1)c1ccccc1`, for which the growth was 78.9%.

`COc1ccc(N(Cc2cc(OC)c(OC)c(OC)c2)C2OC(=O)c3ccccc32)cc1` (configuration not stated): the growth was 65.5%.

Take `Cc1csc2ccc(Cl)cc12`: the growth was 102%.

In the case of `O=C1Nc2ccccc2/C1=C/C(=N/c1nnc(-c2ccc(Cl)cc2)s1)c1ccccc1`, the growth was 72.6%.

As for `CC(=O)OCC1OC(OC2=C(CC=C(Cl)Cl)C(=O)c3ccccc3C2=O)C(OC(C)=O)C(OC(C)=O)C1OC(C)=O` (configuration not stated), the growth was 105%.

Take `Cc1cc2cc3cc(C)c(N(C)C)cc3[n+](C)c2cc1N(C)C`: the growth is 63.4%.

(Values after PubChem BioAssay (NCI).)
